# Assay results as given in the supplement of paper PMC10037445.
# The full ranking holds about 2,900 compounds; the median of “NF-kB SEAP reporter activity, fold change vs agonist alone” is about 0.99, and the highest 2% start at about 2.6. The sample as a whole holds a higher share of the highest values than the screen did.
# What was measured:
# [1] = system: RAW-Dual; assay: NF-kB SEAP reporter activity, fold change vs agonist alone; cytotoxicity flag (confluency mask): cytotoxic (confluency <70% of control); higher = enhanced NF-kB activity
# Summary of the method: (§1)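 RAW-Dual macrophages (50,000 cells/well in DMEM, 384-well plates) received 50 nL of library stock by pin tool, then a PRR agonist 1 h later, and were kept at 37 °C, 5% CO2. After 20 hours, supernatant was read for IRF by QuantiLuc luminescence and for NF-κB by QuantiBlue absorbance at 620 nm. Reporter activity is fold change over agonist-alone wells. Cytotoxic wells had IncuCyte confluency below 70% of agonist controls in both mask sets.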
# [2] = system: RAW-Dual; assay: NF-kB SEAP reporter activity, fold change vs agonist alone; higher = enhanced NF-kB activity; conditions: library stock concentration (final ~1000-fold dilution): 10 mM
# Summary of the method: as §1
# [3] = system: RAW-Dual; assay: NF-kB SEAP reporter activity, fold change vs agonist alone; cytotoxicity flag (confluency mask): not cytotoxic; higher = enhanced NF-kB activity
# Summary of the method: as §1
# [4] = agonist: ODN 1826 (TLR9) 0.5 ug/mL
# [5] = agonist: Pam2CSK4 (TLR2/6) 0.1 ug/mL
# [6] = agonist: Pam3CSK4 (TLR2/1) 0.1 ug/mL
# [7] = cytotoxicity flag (confluency mask): cytotoxic (confluency <70% of control), agonist: Imiquimod (TLR7) […]
# [8] = cytotoxicity flag (confluency mask): cytotoxic (confluency <70% of control), agonist: MPLA (TLR4) […]
# [9] = cytotoxicity flag (confluency mask): not cytotoxic, agonist: Imiquimod (TLR7) […]
# [10] = cytotoxicity flag (confluency mask): not cytotoxic, agonist: MPLA (TLR4) […]
smiles,measurement,setting,value
COc1cc(OCc2cccc(-c3ccccc3)c2C)cc(OC)c1CN1CCCCC1C(=O)O (configuration not stated) (library stock concentration (final ~1000-fold dilution): 10 mM),NF-kB SEAP reporter activity,[1]; agonist: LPS (TLR4) 0.1 ug/mL,1.21
same,NF-kB SEAP reporter activity,[1]; [4],0.794
same,NF-kB SEAP reporter activity,[1]; [5],1.03
same,NF-kB SEAP reporter activity,[1]; [6],1.17
COc1cc(OCc2cccc(-c3ccccc3)c2C)cc(OC)c1CN1CCCCC1C(=O)O (configuration not stated),NF-kB SEAP reporter activity,[2]; [7],1.22
same,NF-kB SEAP reporter activity,[2]; [8],1.03
Cc1nccn1CC1CCc2c(c3ccccc3n2C)C1=O.Cl (configuration not stated) (library stock concentration (final ~1000-fold dilution): 10 mM),NF-kB SEAP reporter activity,[3]; agonist: LPS (TLR4) 0.1 ug/mL,0.91
same,NF-kB SEAP reporter activity,[3]; [4],0.853
same,NF-kB SEAP reporter activity,[3]; [5],0.901
same,NF-kB SEAP reporter activity,[3]; [6],1.11
Cc1nccn1CC1CCc2c(c3ccccc3n2C)C1=O.Cl (configuration not stated),NF-kB SEAP reporter activity,[2]; [9],0.917
same,NF-kB SEAP reporter activity,[2]; [10],0.785
COc1cc2ncnc(Nc3cccc(Cl)c3)c2cc1OC (library stock concentration (final ~1000-fold dilution): 10 mM),NF-kB SEAP reporter activity,[1]; agonist: LPS (TLR4) 0.1 ug/mL,1.59
same,NF-kB SEAP reporter activity,[1]; [4],0.692
same,NF-kB SEAP reporter activity,[1]; [5],0.764
same,NF-kB SEAP reporter activity,[1]; [6],1.02
C#Cc1cccc(Nc2ncnc3cc4c(cc23)OCCOCCOCCO4)c1 (library stock concentration (final ~1000-fold dilution): 10 mM),NF-kB SEAP reporter activity,[3]; agonist: LPS (TLR4) 0.1 ug/mL,1.8
same,NF-kB SEAP reporter activity,[3]; [4],0.972
same,NF-kB SEAP reporter activity,[3]; [5],1.16
same,NF-kB SEAP reporter activity,[3]; [6],1.44
COc1cc2ncnc(Nc3cc(Br)c(O)c(Br)c3)c2cc1OC (library stock concentration (final ~1000-fold dilution): 10 mM),NF-kB SEAP reporter activity,[3]; agonist: LPS (TLR4) 0.1 ug/mL,2.14
same,NF-kB SEAP reporter activity,[3]; [4],0.951
same,NF-kB SEAP reporter activity,[3]; [5],0.984
same,NF-kB SEAP reporter activity,[3]; [6],0.757
COc1cc2ncnc(Nc3cccc(Cl)c3F)c2cc1OC(=O)N1CCN(C)CC1C (configuration not stated) (library stock concentration (final ~1000-fold dilution): 10 mM),NF-kB SEAP reporter activity,[3]; agonist: LPS (TLR4) 0.1 ug/mL,1.19
same,NF-kB SEAP reporter activity,[3]; [4],0.84
same,NF-kB SEAP reporter activity,[3]; [5],1.19
same,NF-kB SEAP reporter activity,[3]; [6],1.1
C#Cc1cccc(Nc2ncnc3cc(OCCOC)c(OCCOC)cc23)c1,NF-kB SEAP reporter activity,[2]; [9],1.02
same,NF-kB SEAP reporter activity,[2]; [10],1.88
C#Cc1cccc(Nc2ncnc3cc(OC)c(NC(=O)N4CC5CCN(C)C5C4)cc23)c1 (configuration not stated),NF-kB SEAP reporter activity,[2]; [9],1.09
same,NF-kB SEAP reporter activity,[2]; [10],1.4
COc1cc2ncnc(Nc3ccc(O)c(Br)c3)c2cc1OC,NF-kB SEAP reporter activity,[2]; [9],1.45
same,NF-kB SEAP reporter activity,[2]; [10],1.78
COc1cc2ncnc(Nc3cc(Br)c(O)c(Br)c3)c2cc1OC,NF-kB SEAP reporter activity,[2]; [9],0.787
same,NF-kB SEAP reporter activity,[2]; [10],1.53
C#Cc1cccc(Nc2ncnc3cc(OCCOC)c(OCCO)cc23)c1.Cl (library stock concentration (final ~1000-fold dilution): 10 mM),NF-kB SEAP reporter activity,[3]; agonist: LPS (TLR4) 0.1 ug/mL,4.71
same,NF-kB SEAP reporter activity,[3]; [4],1.41
same,NF-kB SEAP reporter activity,[3]; [5],1.02
same,NF-kB SEAP reporter activity,[3]; [6],1.87
COc1cc2ncnc(Nc3ccc(F)c(Cl)c3)c2cc1NC(=O)/C=C/CN1CCCCC1 (library stock concentration (final ~1000-fold dilution): 10 mM),NF-kB SEAP reporter activity,[1]; agonist: LPS (TLR4) 0.1 ug/mL,0.266
same,NF-kB SEAP reporter activity,[1]; [4],0.26
same,NF-kB SEAP reporter activity,[1]; [5],0.179
same,NF-kB SEAP reporter activity,[1]; [6],0.384
C#Cc1cccc(Nc2ncnc3cc(OC)c(NC(=O)N4CC5CCN(C)C5C4)cc23)c1 (configuration not stated) (library stock concentration (final ~1000-fold dilution): 10 mM),NF-kB SEAP reporter activity,[3]; agonist: LPS (TLR4) 0.1 ug/mL,3.99
same,NF-kB SEAP reporter activity,[3]; [4],0.205
same,NF-kB SEAP reporter activity,[3]; [5],0.732
same,NF-kB SEAP reporter activity,[3]; [6],0.783
COc1cc2ncnc(Nc3ccc(O)c(Br)c3)c2cc1OC (library stock concentration (final ~1000-fold dilution): 10 mM),NF-kB SEAP reporter activity,[3]; agonist: LPS (TLR4) 0.1 ug/mL,2.33
same,NF-kB SEAP reporter activity,[3]; [4],1.17
same,NF-kB SEAP reporter activity,[3]; [5],0.685
same,NF-kB SEAP reporter activity,[3]; [6],1.19
C#Cc1cccc(Nc2ncnc3cc(OCCOC)c(OCCOC)cc23)c1.Cl (library stock concentration (final ~1000-fold dilution): 2 mM),NF-kB SEAP reporter activity,[3]; agonist: LPS (TLR4) 0.1 ug/mL,2.26
same,NF-kB SEAP reporter activity,[3]; [4],0.972
same,NF-kB SEAP reporter activity,[3]; [5],0.853
same,NF-kB SEAP reporter activity,[3]; [6],1.1
COc1cc2ncnc(Nc3ccc(F)c(Cl)c3)c2cc1NC(=O)/C=C/CN1CCCCC1,NF-kB SEAP reporter activity,[2]; [7],2.28
same,NF-kB SEAP reporter activity,[2]; [8],1.52
COc1cc2ncnc(Nc3cccc(Cl)c3F)c2cc1OC(=O)N1CCN(C)CC1C (configuration not stated),NF-kB SEAP reporter activity,[2]; [9],0.868
same,NF-kB SEAP reporter activity,[2]; [10],1.05
COc1cc2ncnc(Nc3cccc(Cl)c3)c2cc1OC,NF-kB SEAP reporter activity,[2]; [7],1.58
same,NF-kB SEAP reporter activity,[2]; [8],1.42
C#Cc1cccc(Nc2ncnc3cc4c(cc23)OCCOCCOCCO4)c1,NF-kB SEAP reporter activity,[2]; [9],1.06
same,NF-kB SEAP reporter activity,[2]; [10],1.53
C#Cc1cccc(Nc2ncnc3cc(OCCOC)c(OCCOC)cc23)c1 (library stock concentration (final ~1000-fold dilution): 10 mM),NF-kB SEAP reporter activity,[3]; agonist: LPS (TLR4) 0.1 ug/mL,4.68
same,NF-kB SEAP reporter activity,[3]; [4],1.33
same,NF-kB SEAP reporter activity,[3]; [5],0.887
same,NF-kB SEAP reporter activity,[3]; [6],0.935
C#Cc1cccc(Nc2ncnc3cc(OC)c(OCCCCCCC(=O)NO)cc23)c1 (library stock concentration (final ~1000-fold dilution): 10 mM),NF-kB SEAP reporter activity,[1]; agonist: LPS (TLR4) 0.1 ug/mL,7.09
same,NF-kB SEAP reporter activity,[1]; [4],1.67
same,NF-kB SEAP reporter activity,[1]; [5],0.682
same,NF-kB SEAP reporter activity,[1]; [6],1.41
